Test results published in PubChem BioAssay AID651820 (National Center for Advancing Translational Sciences (NCATS), 2012).
In all, about 340,000 compounds went through this assay and about 12,000 (3.5%) were called active. Inconclusive results (about 18%) are left out. What follows is part of a selection rich in actives, with near analogues and random picks from the rest. Values without a mark were called inactive. Calls follow the shape of the dose curve; as a rule, active = well fitted inhibition curve with a large enough effect; inconclusive = small, poorly fitted or top-dose-only effect, or another doubt; inactive = no such curve, though single readings can be large or run the other way.

Assay: qHTS Assay for Inhibitors of Hepatitis C Virus (HCV)
Conditions: Huh7.5.1 HCVcc-Cre infection, luciferase reporter, 44 h; series mostly up to 41.8 µM; activity change, negative = inhibition: at the top concentration
Text: Hepatitis C virus (HCV) infects about 200 million people in the world. Many infected people progress to chronic liver disease including cirrhosis with a risk of developing liver cancer. To date, there is no effective vaccine for hepatitis C. Current therapy based on interferon is only effective in about half of the patients and is associated with significant adverse effects. The fraction of people with HCV who can complete a successful treatment is estimated to be no more than 10 percent. Recent development of direct-acting antivirals against HCV, such as protease and polymerase inhibitors, is promising but still requires combination with peginterferon and ribavirin for maximal efficacy. In addition, these agents are associated with high rate of resistance and many have significant side effects. Due to the lack of a culture system for infectious HCV, the search for new HCV drugs has been greatly hampered. […] High-throughput screening (HTS) with an infectious HCV system would cover the complete spectrum of potentially druggable targets in all stages of HCV lifecycle, and would have more biological relevance than other cell-based assays. Moreover, targeting several key processes in the viral life cycle may not only increase antiviral efficacy; more importantly, it may also reduce the capacity of the virus to develop resistance to the compound. The goal of this project is to identify novel HCV inhibitors as new therapies for hepatitis C, using a highly sensitive and specific assay platform which is based on a HCV infectious cell culture system established in the laboratory and adapted for high-throughput HCV drug screen. NIH Chemical Genomics Center [NCGC] NIH Molecular Libraries Probe Centers Network [MLPCN] MLPCN Grant: MH095511 Assay Submitter (PI): Jake Liang, NIDDK
The assay will start with plating 1,000 cells/well in 3 µL volume and culture for 4 h. Then 23 nL of compounds from the library collection will be added to each well, followed by adding 2.5 µL of HCVcc-Cre virus (~ 0.5 moi) and further cultured for 44 h before the luciferase assay. A volume of 4.5 µL luciferase substrates will be added to each well and the plates will be incubated at room temperature for 15 min. and then read for 15 sec. for the luciferase activity
% is scaled to controls: 0 for no effect and ±100 for the full control effect.

Compound | activity change, negative = inhibition [%] | Potency
CC(=O)N1CCCc2cc(S(=O)(=O)N3CCCC(C(=O)NCc4ccc(Cl)cc4)C3)ccc21 (configuration not stated) | – | 14.1 µM (active)
C[C@H](CO)N1C[C@H](C)[C@H](CN(C)CC2CC2)Oc2ccc(NC(=O)CCN3CCOCC3)cc2C1=O | -0.967 | –
CCN1CCN(c2nc(Nc3cc(OC)ccc3OC)nc(Nc3cc(OC)ccc3OC)n2)CC1 | -80 | –
CCOC(=O)c1ccc(-n2c(C)nc3c(cnn3-c3ccccc3C)c2=O)cc1 | -2.88 | –
O=[N+]([O-])c1ccc(S(=O)(=O)Nc2cccc(-c3ccc(N4CCCC4)nn3)c2)cc1 | -3.97 | –
C[C@H](NC(=O)c1ccccc1Cl)C(=O)OCC(=O)N1CCN(c2ccccc2)CC1 | 12.9 | –
CC(=O)Nc1cccc(Nc2nc(-c3cccs3)nc3ccccc23)c1 | – | 11.2 µM (active)
C#CCOCCOCCOCCNc1nc(N2CCN(C(=O)[C@H](CCCCN)n3cc(CCC(=O)O)nn3)CC2)nc(N2CCN(C(=O)[C@H](CCCCN)n3cc(CC(C)O)nn3)CC2)n1 (some centres not stated) | 0.129 | –
CCc1cccc(NC(=S)N(CCN(C)C)C2CCN(C(C)C)CC2)c1 | – | 8.91 µM (active)
Cc1ccc2nc(S(=O)(=O)O)[nH]c2c1 | 14.7 | –
CC(OC(=O)c1ccc(S(=O)(=O)N2CCOCC2)cc1)c1ccccc1 (configuration not stated) | -17 | –
O=C(c1cccc(C(=O)N2CCN(c3ccc(F)cc3)CC2)c1)N1CCN(c2ccc(F)cc2)CC1 | – | 11.2 µM (active)
CC(C(=O)NC1CCCC1)N1CCN(S(=O)(=O)c2ccccc2Cl)CC1 (configuration not stated) | 9.79 | –
COc1ccc(-c2nn(-c3ccccc3)cc2/C=N/Nc2ccccn2)cc1OC | – | 10 µM (active)
Clc1ccc(CSc2nnc(/C=C/c3ccccc3)o2)c(Cl)c1 | -3.62 | –
C[C@@H]1CN([C@@H](C)CO)C(=O)c2cccc(NS(=O)(=O)c3ccc(F)cc3)c2O[C@H]1CN(C)C(=O)NC1CCCCC1 | -10.1 | –
Nc1ccc2nn(-c3ccc(Cl)cc3)nc2c1 | -11.2 | –
CCOc1ncccc1C(=O)NNC(=O)c1cccc(S(=O)(=O)Nc2ccccc2OC)c1 | 3.32 | –
CC1CC2=C(CC1/C=N/NC(N)=S)C(C)(C)CCC2 (configuration not stated) | – | 6.31 µM (active)
CSCCC(NC(=O)c1ccco1)C(=O)Nc1cc(C)ccn1 (configuration not stated) | 30.5 | –
CCCc1nc(NCc2ccc3c(c2)OCO3)c2nnn(Cc3ccccc3Cl)c2n1 | 9.92 | –
Cc1cc(Cl)ccc1OCCCC(=O)NCc1ccncc1 | -2.45 | –
O=C(OCCOCn1cc(Br)c(=O)[nH]c1=O)c1ccccc1 | 7.07 | –
COc1cc(CN2CCC(n3nccc3NC(=O)CCCc3ccccc3)CC2)ccc1O | -21 | –
O=C(CCCCCCCC(=O)N1CCCCC1)N1CCCCC1 | -4.7 | –
Cc1cccc(C=CC(=O)c2ccc(Cl)cc2)c1 | -8.79 | –

Compound | activity change, negative = inhibition [%] | Potency
COc1cccc(NC(=S)N(CCc2c(C)[nH]c3ccccc23)Cc2ccco2)c1 | – | 25.1 µM (active)
COc1ccc(CNC(=O)COC(=O)C(CCSC)N2C(=O)c3ccccc3C2=O)cc1 (configuration not stated) | 4.01 | –
COc1cccc(CNC(=O)CN2C(=O)NC(Cc3ccccc3)(c3ccccc3)C2=O)c1 (configuration not stated) | 6.36 | –
CC(=O)Nc1ccc(S(=O)(=O)NCC(=O)OCC(=O)c2ccc[nH]2)cc1 | 30.9 | –
CCOC(=O)c1cc(=O)c2ccc(OCc3ccccc3)cc2o1 | 23.8 | –
c1ccc(-c2nnc(N3CCOCC3)c3ccccc23)cc1 | -6.08 | –
CN1CCN(c2ccc(NC(=O)c3ccccc3)cc2)CC1 | 6.63 | –
COc1ccc(OC)c(CNC(=O)Cn2nc(C)c3c(C)n(-c4ccc(C)cc4)nc3c2=O)c1 | – | 3.98 µM (active)
Cc1cccc(N=C2NC(=O)/C(=C/c3cn(C)c4ccccc34)S2)c1 | – | 14.1 µM (active)
Cn1c(=N)n(CC(O)c2cccs2)c2ccccc21 (configuration not stated) | -5.72 | –
O=C(CC1SC(N2CCOCC2)=NC1=O)Nc1ccccc1F (configuration not stated) | 3.09 | –
CC(=O)Oc1ccc(C(=O)Nc2nccs2)cc1 | 10.5 | –
O=C(Nc1ccon1)c1sc2ccccc2c1Cl | -6.93 | –
CSc1ncccc1C(=O)Nc1cccc(S(=O)(=O)N2CCOCC2)c1 | 1.96 | –
COc1cc(C(=O)NCC(=O)NCCSc2ccc(Br)cc2)cc(OC)c1OC | -19.6 | –
CN(C(=O)CSc1cccc[n+]1[O-])C1CCCCC1 | 0.125 | –
COc1ccc(OCCCCN2CCC(C)CC2)cc1 | -9.49 | –
Cc1cc2nnc(SCC(=O)N3CCN(c4ccccc4)CC3)n2c(N)n1 | 8 | –
CCC1(c2ccccc2)NC(=O)N(CC(=O)Nc2ccccc2C(=O)NC2CCCC2)C1=O (configuration not stated) | -12.5 | –
CCOc1ccc2nc(NC(=O)CSc3nc4c(c(=O)n(C)c(=O)n4C)n3CC)sc2c1 | – | 3.98 µM (active)
CN(C)C(=O)Oc1ccc2c(c1)O/C(=C\c1ccccc1)C2=O | -25.2 | –
COc1ccc(/C=C2/C(=O)N(c3ccccc3)N=C2C)c(OC)c1 | 19 | –
CC1CCN(C(=O)CCc2nnc3ccc(NCc4ccco4)nn23)CC1 | 18.5 | –
Cc1[nH]c2ccccc2c1/C=N\NC(=O)Cn1nnc(-c2ccccc2)n1 | 9.36 | –
O=C(c1ccccc1[N+](=O)[O-])N1CCC2(CC1)OCCO2 | 17.8 | –
Cc1ccc(-c2csc(NCCc3nc4cc(Cl)c(Cl)cc4n3CCOCCO)n2)cc1 | -19.6 | –
